What was measured:
[1] = target: T1, Tyrosine-protein kinase ITK/TSK (Homo sapiens) (UniProt Q08881); details: at 1 µM;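 further: values are mean percent inhibition of ITK from the GSK PKIS screen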
T1 sequence (whole entry): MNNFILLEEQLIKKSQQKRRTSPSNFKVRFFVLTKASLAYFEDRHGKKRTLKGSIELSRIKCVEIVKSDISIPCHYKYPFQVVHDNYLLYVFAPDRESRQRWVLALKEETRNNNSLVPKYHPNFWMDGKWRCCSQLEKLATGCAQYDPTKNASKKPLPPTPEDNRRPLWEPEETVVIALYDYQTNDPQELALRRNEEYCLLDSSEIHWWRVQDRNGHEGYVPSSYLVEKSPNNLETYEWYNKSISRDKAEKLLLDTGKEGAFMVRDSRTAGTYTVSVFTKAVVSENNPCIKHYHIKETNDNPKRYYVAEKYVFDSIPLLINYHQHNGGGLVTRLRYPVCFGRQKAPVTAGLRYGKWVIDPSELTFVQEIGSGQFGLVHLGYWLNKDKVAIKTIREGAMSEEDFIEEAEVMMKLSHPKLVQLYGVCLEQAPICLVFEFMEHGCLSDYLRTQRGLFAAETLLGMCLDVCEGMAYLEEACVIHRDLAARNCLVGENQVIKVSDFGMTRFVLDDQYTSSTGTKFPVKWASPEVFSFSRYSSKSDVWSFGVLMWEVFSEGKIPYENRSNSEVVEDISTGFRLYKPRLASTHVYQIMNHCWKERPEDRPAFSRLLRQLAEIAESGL

[2] = target: Tyrosine-protein kinase JAK1 (Homo sapiens) (UniProt P23458); details: at 0.1 µM
[3] = target: Tyrosine-protein kinase JAK1 (Homo sapiens) (UniProt P23458); details: at 1 µM
[4] = target: Tyrosine-protein kinase JAK2 (Homo sapiens) (UniProt O60674); details: at 0.1 µM
[5] = target: Tyrosine-protein kinase JAK2 (Homo sapiens) (UniProt O60674); details: at 1 µM
[6] = target: T2, Tyrosine-protein kinase JAK3 (Homo sapiens) (UniProt P52333); details: at 0.1 µM
T2 sequence (whole entry): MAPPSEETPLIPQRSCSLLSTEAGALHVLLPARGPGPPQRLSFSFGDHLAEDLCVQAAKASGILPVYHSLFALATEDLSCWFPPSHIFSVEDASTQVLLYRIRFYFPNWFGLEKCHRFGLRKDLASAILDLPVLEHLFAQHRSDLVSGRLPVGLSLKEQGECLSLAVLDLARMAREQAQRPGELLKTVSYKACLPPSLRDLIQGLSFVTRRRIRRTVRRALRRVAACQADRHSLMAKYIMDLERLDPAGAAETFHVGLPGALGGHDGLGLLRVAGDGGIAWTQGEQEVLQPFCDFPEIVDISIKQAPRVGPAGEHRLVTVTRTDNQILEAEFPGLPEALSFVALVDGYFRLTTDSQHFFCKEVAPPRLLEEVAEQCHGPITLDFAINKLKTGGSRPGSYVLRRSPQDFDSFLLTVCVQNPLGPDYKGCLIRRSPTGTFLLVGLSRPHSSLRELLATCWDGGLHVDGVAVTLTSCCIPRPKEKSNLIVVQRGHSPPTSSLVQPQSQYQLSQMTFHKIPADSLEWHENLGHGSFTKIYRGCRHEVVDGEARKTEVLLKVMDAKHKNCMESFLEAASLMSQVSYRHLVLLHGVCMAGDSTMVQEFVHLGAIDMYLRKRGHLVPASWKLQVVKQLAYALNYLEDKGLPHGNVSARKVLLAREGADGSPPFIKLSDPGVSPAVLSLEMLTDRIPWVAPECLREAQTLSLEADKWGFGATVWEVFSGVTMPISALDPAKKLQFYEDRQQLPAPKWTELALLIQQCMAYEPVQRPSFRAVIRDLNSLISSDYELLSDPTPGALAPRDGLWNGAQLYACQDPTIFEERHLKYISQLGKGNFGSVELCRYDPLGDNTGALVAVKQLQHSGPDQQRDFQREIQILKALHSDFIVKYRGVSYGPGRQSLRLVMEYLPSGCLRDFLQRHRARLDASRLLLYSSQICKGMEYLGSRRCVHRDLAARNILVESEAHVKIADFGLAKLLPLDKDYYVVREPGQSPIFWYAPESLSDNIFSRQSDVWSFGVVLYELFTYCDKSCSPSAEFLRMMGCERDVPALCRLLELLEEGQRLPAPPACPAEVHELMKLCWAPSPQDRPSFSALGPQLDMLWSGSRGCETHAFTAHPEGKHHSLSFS

[7] = target: T2, Tyrosine-protein kinase JAK3 (Homo sapiens); details: at 1 µM
[8] = target: Vascular endothelial growth factor receptor 2 (Homo sapiens) (UniProt P35968); details: at 0.1 µM
[9] = target: Vascular endothelial growth factor receptor 2 (Homo sapiens) (UniProt P35968); details: at 1 µM
[10] = target: Mast/stem cell growth factor receptor Kit (Homo sapiens) (UniProt P10721); details: at 0.1 µM
[11] = target: Mast/stem cell growth factor receptor Kit (Homo sapiens) (UniProt P10721); details: at 1 µM
[12] = tested on: Mast/stem cell growth factor receptor Kit (Homo sapiens), P10721 [D816V]; details: at 0.1 µM
[13] = tested on: Mast/stem cell growth factor receptor Kit (Homo sapiens), P10721 [D816V]; details: at 1 µM
[14] = tested on: Mast/stem cell growth factor receptor Kit (Homo sapiens), P10721 [T670I]; details: at 0.1 µM
[15] = tested on: Mast/stem cell growth factor receptor Kit (Homo sapiens), P10721 [T670I]; details: at 1 µM
[16] = tested on: Mast/stem cell growth factor receptor Kit (Homo sapiens), P10721 [V560G]; details: at 0.1 µM
[17] = tested on: Mast/stem cell growth factor receptor Kit (Homo sapiens), P10721 [V560G]; details: at 1 µM
[18] = target: Tyrosine-protein kinase Lck (Homo sapiens) (UniProt P06239); details: at 0.1 µM
[19] = target: Tyrosine-protein kinase Lck (Homo sapiens) (UniProt P06239); details: at 1 µM
[20] = target: Leukocyte tyrosine kinase receptor (Homo sapiens) (UniProt P29376); details: at 0.1 µM
Sequence of Leukocyte tyrosine kinase receptor (Homo sapiens) (P29376 whole entry): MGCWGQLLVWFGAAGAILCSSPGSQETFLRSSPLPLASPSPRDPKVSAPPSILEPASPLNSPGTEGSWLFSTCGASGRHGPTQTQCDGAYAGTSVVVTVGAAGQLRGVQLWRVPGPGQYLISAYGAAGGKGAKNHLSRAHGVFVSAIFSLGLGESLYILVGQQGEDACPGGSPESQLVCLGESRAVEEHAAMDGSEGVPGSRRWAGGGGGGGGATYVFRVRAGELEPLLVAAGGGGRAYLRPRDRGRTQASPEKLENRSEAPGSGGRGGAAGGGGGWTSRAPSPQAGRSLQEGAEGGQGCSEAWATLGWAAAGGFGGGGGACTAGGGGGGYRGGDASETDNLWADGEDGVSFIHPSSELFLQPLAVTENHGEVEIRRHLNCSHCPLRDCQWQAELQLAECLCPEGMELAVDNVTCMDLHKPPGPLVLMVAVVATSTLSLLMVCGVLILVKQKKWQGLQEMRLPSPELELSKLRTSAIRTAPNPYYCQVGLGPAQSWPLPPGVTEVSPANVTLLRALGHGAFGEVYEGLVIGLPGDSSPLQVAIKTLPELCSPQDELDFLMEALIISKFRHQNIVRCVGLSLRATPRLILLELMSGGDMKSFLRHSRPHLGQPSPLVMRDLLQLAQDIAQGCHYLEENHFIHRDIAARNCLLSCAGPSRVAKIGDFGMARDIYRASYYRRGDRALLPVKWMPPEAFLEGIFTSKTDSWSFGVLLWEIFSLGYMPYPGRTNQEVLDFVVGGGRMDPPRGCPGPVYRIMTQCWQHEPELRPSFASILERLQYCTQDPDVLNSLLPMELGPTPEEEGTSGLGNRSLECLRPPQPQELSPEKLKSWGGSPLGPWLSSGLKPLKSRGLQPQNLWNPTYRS

Sequence of Tyrosine-protein kinase JAK2 (Homo sapiens) (O60674 whole entry): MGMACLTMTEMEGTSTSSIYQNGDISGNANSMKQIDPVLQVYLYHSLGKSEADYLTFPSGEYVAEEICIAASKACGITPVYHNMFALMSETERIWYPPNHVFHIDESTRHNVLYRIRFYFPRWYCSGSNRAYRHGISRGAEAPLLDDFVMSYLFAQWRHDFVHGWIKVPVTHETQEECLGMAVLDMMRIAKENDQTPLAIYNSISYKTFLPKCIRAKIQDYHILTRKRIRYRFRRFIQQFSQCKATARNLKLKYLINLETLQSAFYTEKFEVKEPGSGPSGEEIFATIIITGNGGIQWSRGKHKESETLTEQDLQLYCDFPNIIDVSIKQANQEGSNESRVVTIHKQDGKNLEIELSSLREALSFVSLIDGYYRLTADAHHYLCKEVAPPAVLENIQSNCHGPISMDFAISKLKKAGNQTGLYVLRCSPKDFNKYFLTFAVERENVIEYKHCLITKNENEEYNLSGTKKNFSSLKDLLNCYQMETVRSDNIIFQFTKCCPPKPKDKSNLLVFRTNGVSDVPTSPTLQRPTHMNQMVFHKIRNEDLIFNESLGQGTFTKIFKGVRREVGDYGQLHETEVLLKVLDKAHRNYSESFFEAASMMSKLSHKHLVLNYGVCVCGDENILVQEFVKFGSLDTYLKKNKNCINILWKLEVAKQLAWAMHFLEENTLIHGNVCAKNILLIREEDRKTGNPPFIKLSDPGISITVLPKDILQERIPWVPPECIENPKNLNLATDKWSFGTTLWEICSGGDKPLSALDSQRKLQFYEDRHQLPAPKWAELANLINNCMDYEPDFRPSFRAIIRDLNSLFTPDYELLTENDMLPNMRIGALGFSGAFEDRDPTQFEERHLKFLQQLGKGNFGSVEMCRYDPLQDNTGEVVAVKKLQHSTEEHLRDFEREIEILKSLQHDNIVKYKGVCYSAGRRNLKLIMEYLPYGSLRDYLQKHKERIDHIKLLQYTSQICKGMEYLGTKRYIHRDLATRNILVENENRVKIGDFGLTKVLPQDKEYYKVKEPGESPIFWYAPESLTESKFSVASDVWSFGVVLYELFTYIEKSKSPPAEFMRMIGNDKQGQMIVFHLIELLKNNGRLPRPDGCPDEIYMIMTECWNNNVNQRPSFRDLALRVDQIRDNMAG
Sequence of Tyrosine-protein kinase Lck (Homo sapiens) (P06239 2-509 limits assumed): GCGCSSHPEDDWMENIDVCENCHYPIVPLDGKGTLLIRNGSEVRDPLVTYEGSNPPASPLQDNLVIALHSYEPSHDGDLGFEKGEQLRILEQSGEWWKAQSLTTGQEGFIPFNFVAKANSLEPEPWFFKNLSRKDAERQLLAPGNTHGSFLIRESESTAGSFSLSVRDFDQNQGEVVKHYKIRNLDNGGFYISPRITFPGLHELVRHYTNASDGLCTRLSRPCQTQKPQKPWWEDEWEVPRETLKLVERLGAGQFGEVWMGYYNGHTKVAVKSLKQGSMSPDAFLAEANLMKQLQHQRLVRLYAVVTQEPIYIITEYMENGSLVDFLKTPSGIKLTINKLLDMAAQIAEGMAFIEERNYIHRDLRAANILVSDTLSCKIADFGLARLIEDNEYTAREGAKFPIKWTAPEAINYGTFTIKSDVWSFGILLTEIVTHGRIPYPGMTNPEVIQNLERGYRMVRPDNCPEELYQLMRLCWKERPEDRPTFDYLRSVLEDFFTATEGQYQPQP
Sequence of Mast/stem cell growth factor receptor Kit (Homo sapiens), P10721 [D816V] (P10721 whole entry D816V): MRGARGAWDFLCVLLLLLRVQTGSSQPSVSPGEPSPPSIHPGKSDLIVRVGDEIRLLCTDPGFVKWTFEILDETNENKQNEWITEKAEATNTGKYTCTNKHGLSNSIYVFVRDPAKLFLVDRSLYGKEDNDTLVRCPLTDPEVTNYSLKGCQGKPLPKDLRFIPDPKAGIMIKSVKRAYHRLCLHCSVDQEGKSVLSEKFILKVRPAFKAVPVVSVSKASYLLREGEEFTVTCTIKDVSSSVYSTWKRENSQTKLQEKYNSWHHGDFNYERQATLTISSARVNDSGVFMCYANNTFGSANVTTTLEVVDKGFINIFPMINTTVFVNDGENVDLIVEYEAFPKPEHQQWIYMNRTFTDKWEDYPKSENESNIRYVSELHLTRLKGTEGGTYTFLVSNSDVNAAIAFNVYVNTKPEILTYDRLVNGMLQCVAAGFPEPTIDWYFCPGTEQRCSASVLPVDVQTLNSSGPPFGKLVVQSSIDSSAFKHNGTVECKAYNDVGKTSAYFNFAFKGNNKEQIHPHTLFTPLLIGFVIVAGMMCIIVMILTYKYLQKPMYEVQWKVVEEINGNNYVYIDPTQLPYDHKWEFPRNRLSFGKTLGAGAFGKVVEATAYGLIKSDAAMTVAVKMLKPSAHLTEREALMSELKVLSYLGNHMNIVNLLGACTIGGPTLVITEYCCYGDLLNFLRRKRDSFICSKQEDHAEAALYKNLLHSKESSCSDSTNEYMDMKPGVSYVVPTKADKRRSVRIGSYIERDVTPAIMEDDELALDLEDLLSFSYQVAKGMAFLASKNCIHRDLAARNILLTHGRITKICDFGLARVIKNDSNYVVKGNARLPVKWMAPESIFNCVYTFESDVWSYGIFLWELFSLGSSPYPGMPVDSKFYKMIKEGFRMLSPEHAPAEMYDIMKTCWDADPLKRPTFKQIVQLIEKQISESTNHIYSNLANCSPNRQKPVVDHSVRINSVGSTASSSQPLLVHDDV
Sequence of Mast/stem cell growth factor receptor Kit (Homo sapiens), P10721 [T670I] (P10721 whole entry T670I): as the sequence (P10721 whole entry D816V) above, with T670I, V816D counted along it
Sequence of Vascular endothelial growth factor receptor 2 (Homo sapiens) (P35968 whole entry): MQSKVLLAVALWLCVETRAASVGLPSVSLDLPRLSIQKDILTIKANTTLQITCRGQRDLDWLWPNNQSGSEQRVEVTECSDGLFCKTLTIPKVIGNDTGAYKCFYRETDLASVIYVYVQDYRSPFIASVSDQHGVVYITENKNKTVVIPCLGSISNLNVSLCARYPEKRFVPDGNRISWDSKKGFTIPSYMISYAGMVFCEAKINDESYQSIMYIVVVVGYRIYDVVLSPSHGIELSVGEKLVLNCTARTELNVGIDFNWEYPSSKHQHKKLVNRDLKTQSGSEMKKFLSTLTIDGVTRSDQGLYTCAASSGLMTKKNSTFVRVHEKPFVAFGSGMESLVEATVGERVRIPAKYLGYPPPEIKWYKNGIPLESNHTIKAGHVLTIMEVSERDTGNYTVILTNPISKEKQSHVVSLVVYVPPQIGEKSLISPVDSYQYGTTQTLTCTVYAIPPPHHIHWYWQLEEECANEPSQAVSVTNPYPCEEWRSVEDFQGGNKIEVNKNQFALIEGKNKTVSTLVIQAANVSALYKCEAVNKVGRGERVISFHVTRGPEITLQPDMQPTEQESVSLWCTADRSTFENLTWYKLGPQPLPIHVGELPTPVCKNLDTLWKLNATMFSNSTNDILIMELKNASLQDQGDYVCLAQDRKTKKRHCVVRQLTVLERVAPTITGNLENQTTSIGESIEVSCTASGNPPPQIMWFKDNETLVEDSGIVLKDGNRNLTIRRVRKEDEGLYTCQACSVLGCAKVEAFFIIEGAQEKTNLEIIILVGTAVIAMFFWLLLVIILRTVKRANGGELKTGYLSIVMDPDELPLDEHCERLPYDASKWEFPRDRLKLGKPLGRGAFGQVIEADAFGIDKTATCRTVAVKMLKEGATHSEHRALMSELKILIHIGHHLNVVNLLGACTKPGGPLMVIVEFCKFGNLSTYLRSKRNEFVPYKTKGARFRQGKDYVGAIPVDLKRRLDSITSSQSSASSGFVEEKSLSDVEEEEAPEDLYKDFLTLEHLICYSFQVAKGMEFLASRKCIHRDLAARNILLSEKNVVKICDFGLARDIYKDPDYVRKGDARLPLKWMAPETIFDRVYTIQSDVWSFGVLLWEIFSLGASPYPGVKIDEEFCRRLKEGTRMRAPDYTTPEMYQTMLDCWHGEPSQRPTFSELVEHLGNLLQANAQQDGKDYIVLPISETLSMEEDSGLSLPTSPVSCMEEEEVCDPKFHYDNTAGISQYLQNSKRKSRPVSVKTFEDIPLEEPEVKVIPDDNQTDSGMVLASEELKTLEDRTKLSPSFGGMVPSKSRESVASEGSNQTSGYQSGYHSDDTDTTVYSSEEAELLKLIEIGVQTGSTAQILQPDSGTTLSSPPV
Sequence of Mast/stem cell growth factor receptor Kit (Homo sapiens), P10721 [V560G] (P10721 whole entry V560G): as the sequence (P10721 whole entry D816V) above, with V560G, V816D counted along it
Sequence of Mast/stem cell growth factor receptor Kit (Homo sapiens) (P10721 whole entry): as the sequence (P10721 whole entry D816V) above, with V816D counted along it

| Structure (SMILES) | inhibition [1] | inhibition [2] | inhibition [3] | inhibition [4] | inhibition [5] | inhibition [6] | inhibition [7] | inhibition [8] | inhibition [9] | inhibition [10] | inhibition [11] | inhibition [12] | inhibition [13] | inhibition [14] | inhibition [15] | inhibition [16] | inhibition [17] | inhibition [18] | inhibition [19] | inhibition [20] |
| --- | --- | --- | --- | --- | --- | --- | --- | --- | --- | --- | --- | --- | --- | --- | --- | --- | --- | --- | --- | --- |
| CC(=O)Nc1cccc(C#Cc2cncnc2Nc2ccc(OCc3cccc(F)c3)c(Cl)c2)n1 | 0.33% | 3.25% | 14.8% | -1.97% | -0.27% | 2.07% | 2.66% | -2.26% | 2.74% | -0.74% | 2.11% | -0.94% | 3.5% | -1.12% | 0.59% | 2.08% | 4.22% | 1.9% | 1.84% | -0.61% |
| COc1ccccc1Nc1ncc(-c2ccccc2)o1 | 3.07% | 4.14% | 5.2% | 0.56% | -0.51% | -3.6% | -1.96% | 10.6% | 19.2% | 78.2% | 98.2% | 4.74% | 6.9% | 17.8% | 77.7% | 31.5% | 85.5% | 4.55% | 9.64% | 3.5% |
| Cc1cc(O)cc(C)c1/C=C/c1cncc(-c2nn[nH]n2)c1 | -1.93% | 1.7% | 4.82% | 1.66% | 2.27% | -4.63% | -3.88% | 4.58% | 10.2% | 11.9% | 65.5% | 5.64% | 3.74% | 1.04% | 3.66% | -0.1% | 22.1% | 1.97% | 42.5% | 6.07% |
| CCn1c(-c2nonc2N)nc2c(N3CCCC3)nccc21 | -0.14% |  | -2.79% | -0.66% | -1.59% | -0.2% | 2.23% | 1.32% | 6.67% | -1.56% | 1.81% | -1.12% | -0.65% | -1.62% | -1.43% | -0.78% | 1.06% | -2.27% | -0.36% | 0.51% |
| NS(=O)(=O)c1ccc(N/N=C2\C(=O)Nc3ccc(C(=O)NCCc4c[nH]cn4)cc32)cc1 | 3.56% | 5.75% | 0.16% | 2.27% | 2.46% | 0.03% | 3.43% | 12.9% | 43.3% | 5.68% | 7.76% | 3.86% | 6.74% | 3.65% | 4% | -1.9% | 3.01% | 4.09% | 9.31% | 5.2% |
| CS(=O)(=O)CCNCc1ccc(-c2ccc3ncnc(Nc4ccc(OCc5cccc(F)c5)c(C(F)(F)F)c4)c3c2)o1 | 0.72% | 3.98% | 13.3% | 0.47% | 1.17% | -0.58% | -0.15% | 3.99% | 3.93% | 3.96% | 4.6% | 5.18% | 2.67% | 4.9% | 4.53% | -3.52% | -0.7% | 1.82% | 3.95% | 3.59% |
| [O-][S+]1CCN(Cc2ccc(-c3ccc4ncnc(Nc5ccc(OCc6ccccc6)c(F)c5)c4c3)o2)CC1 | 2.13% | 0.52% | 0.63% | 0.4% | 0.64% | 0.01% | -0.11% | 2.98% | 6.19% | 2.02% | 3.42% | 2.25% | -1.53% | 0.34% | 1.07% | -2.07% | -2.71% | 1.81% | 7.89% | 2.21% |
| COc1cc2ncn(-c3cc(OCc4ccccc4C(F)(F)F)c(C(N)=O)s3)c2cc1OC | -0.36% | 1.72% | 2.62% | 1.67% | 1.84% | -6.46% | -2.61% | 21.7% | 68.9% |  | 20.5% | 5.23% | 7.66% | 3.55% | 9.7% | -1.78% | 2.96% | 0.99% | 12.6% | 2.36% |
| CCc1cccc(NC(=O)Nc2ccc(Oc3ccc4nc(NC(=O)OC)[nH]c4c3)cc2)c1 | 1.87% | 1.39% | 1.27% | 1.07% | 4.62% | -1.05% | 1.13% |  |  | 87.5% | 93% | 0.55% | 0% | 58.6% | 69.8% | 65.6% | 74.1% | 5.87% | 8.47% | 1.87% |
| COc1cc(C)c(NC(=O)CN(C)C)cc1Nc1nc(Nc2cccc(F)c2C(N)=O)c2cc[nH]c2n1 | 1.95% | 2.55% | -4.44% | 0.46% | 0.22% | 0.71% | -1.63% | 3.26% | 4.13% | 2.98% | 4.07% | 2.88% | 1.48% | 0.3% | 0.56% | 0.02% | 0.48% | 1.38% | 1.74% | 92.9% |
| NC(=O)c1cccc(Nc2nccc(Nc3cccc4[nH]ncc34)n2)c1 | 1.1% |  | 19.6% | 6.75% | 57% | 0.54% | 25.2% | 16.1% | 63.1% | 48.5% | 91.1% | -2.32% | 14.6% | -2.9% | 4.51% | 5.52% | 22.5% | 36.7% | 81.8% | 4.75% |
| Cc1cccc(-c2n[nH]cc2-c2ccc3ncccc3n2)n1 | 1.48% | -0.09% | 3.85% | -0.23% | -0.14% | 0.65% | 3.06% | 61.3% | 83.2% | -0.25% | 2.16% | 3.77% | 18% | -0.33% | -0.51% | 3.48% | -0.13% | 0.45% | 4.51% | 0.62% |
| NCc1ccc(-c2nc(-c3ccc(Cl)c(O)c3)c(-c3ccncc3)[nH]2)cc1 | 1.29% | -0.11% | 2.34% | 0.65% | 0.75% | 1.4% | 1.41% | 69.2% | 74.8% | 0.79% | 2.11% | 1.93% | 5.11% | -0.4% | 0.77% | 1.37% | 6.11% | 5.93% | 33% | 1% |
| Nc1ncnc2occ(-c3ccc(NC(=O)Nc4cc(C(F)(F)F)cc(C(F)(F)F)c4)cc3)c12 | 11.2% | -0.74% |  | 0.74% | 1.44% | 0.06% | 0.78% | 46.7% | 68.2% | 29% | 90.6% | -2.07% | 10.8% | 22% | 88.4% | 33.8% | 82.2% | 6.28% | 38.8% | 2.1% |
